{"source": "PubChem BioAssay (NCATS)", "note": "Results filed as inconclusive are left out. Entries that show only a call come without a potency. Activity calls are given as the source filed them. Unless noted, the call rests on the fitted dose curve; in most records, active means well fitted curve in the direction sought with a large enough effect; inconclusive means small, poorly fitted or top-dose-only effect, or another doubt; inactive means no such curve, though single readings can be large; an effect the other way counts as inactive or inconclusive.", "data": [{"system": "not listed separately", "experiment": "Cell Viability - LYMP1-002 - Assay at 40 hr (AID 994); further: nearly all actives have a fitted effect of over 60% in size; further: potency means the concentration at half of the fitted maximal effect", "details": "LYMP1-002 lymphoblastoid cell viability; series mostly up to 92.2 µM", "method_in_brief": "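Cytotoxicity was read as loss of cellular ATP (CellTiter-Glo luminescence) after 40 hr compound exposure at 37 C of 2500 LYMP1-002 lymphoblastoid cells per well. Concentration-response data were fitted with the standard Hill equation to give AC50.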", "values": [{"smiles": "Nc1ccc(O)cc1", "Potency": "50.1 µM (active)"}, {"smiles": "Nc1cccc2c(N)cccc12", "Potency": "inactive"}, {"smiles": "O=C(c1ccccc1)c1ccccc1", "Potency": "inactive"}, {"smiles": "CC(=O)OC/C=C(C)/C=C/C=C(C)/C=C/C1=C(C)CCCC1(C)C", "Potency": "inactive"}, {"smiles": "Cc1cc(C(C)(C)C)c(O)c(C(C)(C)C)c1", "Potency": "inactive"}, {"smiles": "Oc1ccccc1", "Potency": "inactive"}, {"smiles": "CCCC(=O)c1cc(O)c(O)cc1O", "Potency": "inactive"}, {"smiles": "Brc1ccccc1-c1ccccc1", "Potency": "inactive"}, {"smiles": "CC(C)(c1ccc(O)cc1)c1ccc(O)cc1", "Potency": "inactive"}, {"smiles": "C1=CC2C3C=CC(C3)C2C1", "note": "(centres undefined)", "Potency": "inactive"}, {"smiles": "CCCCC(CC)COC(=O)c1ccccc1C(=O)O", "note": "(centres undefined)", "Potency": "inactive"}, {"smiles": "O=C(NO)c1ccccc1", "Potency": "inactive"}, {"smiles": "CC(C)C(C)(C)C(C)(C)C(C)(C)S", "Potency": "inactive"}, {"smiles": "c1ccc2occc2c1", "Potency": "inactive"}, {"smiles": "Cc1ccc(O)cc1", "Potency": "inactive"}, {"smiles": "CCCCCCCCCCCCCCCC[n+]1ccccc1", "Potency": "7.94 µM (active)"}, {"smiles": "OCc1c[nH]c2ccccc12", "Potency": "inactive"}, {"smiles": "O=C(Oc1ccccc1)c1ccccc1O", "Potency": "inactive"}, {"smiles": "COc1cc(C=O)ccc1O", "Potency": "inactive"}]}, {"system": "not listed separately", "experiment": "qHTS Assay for Lipid Storage Modulators (AID 1519; calls by dose curve)", "details": "Drosophila S3 cells, BODIPY lipid droplet/cell ratio, laser cytometry; at 57.5 µM (top of the series); cells loaded with oleic acid", "method_in_brief": "(§1)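 Cells seeded at 5,000 per well were treated with compounds over a concentration series and loaded with oleic acid (400 uM, as added). Lipid droplet fluorescence (488 nm excitation, 500-530 nm channel) was read by laser-scanning cytometry and normalized to 20 uM Triacsin C.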", "values": [{"smiles": "Cc1cc(C(C)(C)C)c(O)c(C(C)(C)C)c1", "activity change, negative = inhibition": "4.82% (inactive)"}, {"smiles": "Cc1ccc(O)cc1", "activity change, negative = inhibition": "6.36% (inactive)"}, {"smiles": "OCc1c[nH]c2ccccc12", "activity change, negative = inhibition": "3.03% (inactive)"}]}, {"system": "not listed separately", "experiment": "qHTS Assay for Lipid Storage Modulators (AID 1519)", "details": "Drosophila S3 cells, BODIPY lipid droplet/cell ratio, laser cytometry; measured here: cell count channel max response; cells loaded with oleic acid", "method_in_brief": "as §1", "units": {"max response": "%"}, "values": [{"smiles": "Cc1cc(C(C)(C)C)c(O)c(C(C)(C)C)c1", "max response": 4.25}, {"smiles": "Cc1ccc(O)cc1", "max response": 10.2}, {"smiles": "OCc1c[nH]c2ccccc12", "max response": 0.192}]}, {"system": "not listed separately", "experiment": "qHTS Assay for Lipid Storage Modulators (AID 1519)", "details": "Drosophila S3 cells, BODIPY lipid droplet/cell ratio, laser cytometry; measured here: lipid channel max response; cells loaded with oleic acid", "method_in_brief": "as §1", "units": {"max response": "%"}, "values": [{"smiles": "Cc1cc(C(C)(C)C)c(O)c(C(C)(C)C)c1", "max response": 10.5}, {"smiles": "Cc1ccc(O)cc1", "max response": 20.7}, {"smiles": "OCc1c[nH]c2ccccc12", "max response": 7.12}]}, {"biological_target": "DNA repair nuclease/redox regulator APEX1 (Homo sapiens) (UniProt P27695)", "sequence (P27695 whole entry, looked up)": "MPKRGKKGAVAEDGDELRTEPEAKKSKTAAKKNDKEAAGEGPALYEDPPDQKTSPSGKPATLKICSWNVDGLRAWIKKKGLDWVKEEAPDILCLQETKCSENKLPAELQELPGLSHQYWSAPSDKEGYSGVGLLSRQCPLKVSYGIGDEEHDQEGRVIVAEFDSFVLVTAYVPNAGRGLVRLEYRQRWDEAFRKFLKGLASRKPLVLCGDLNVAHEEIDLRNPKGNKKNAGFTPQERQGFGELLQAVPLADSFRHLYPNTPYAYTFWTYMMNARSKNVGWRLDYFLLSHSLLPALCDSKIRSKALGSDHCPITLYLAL", "experiment": "qHTS Validation Assay for Inhibitors of the Human Apurinic/apyrimidinic Endonuclease 1 (APE1) (AID 1705)", "details": "purified APE1 endonuclease activity, fluorescence, titration; series mostly up to 57.1 µM", "method_in_brief": "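Endonuclease activity of human APE1 is followed as dequenching when the enzyme incises a tetrahydrofuran abasic site in a short duplex labelled 5'-TAMRA/3'-BHQ-2 (50 nM final), after 15 min enzyme–compound preincubation at room temperature.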", "values": [{"smiles": "O=[N+]([O-])c1ccc(-c2nc(-c3ccc(F)cc3)c(-c3ccncc3)[nH]2)cc1", "outcome": "inactive"}, {"smiles": "CC(C)N(CCC(=O)c1ccc2ccccc2c1)Cc1ccccc1", "outcome": "inactive"}, {"smiles": "C[C@]12CCC(=O)C=C1CC[C@@H]1[C@@H]2[C@@H](O)C[C@@]2(C)[C@H]1CC[C@]2(O)C(=O)COC(=O)CCC(=O)O", "outcome": "inactive"}]}, {"biological_target": "Endonuclease 4 (Escherichia coli (strain K12)) (UniProt P0A6C1)", "experiment": "Counterscreen for APE1 Inhibitors: qHTS Validation Assay for Inhibitors of Endonuclease IV (AID 1708)", "details": "E. coli endonuclease IV, DNA cleavage fluorescence; series mostly up to 57.1 µM", "method_in_brief": "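Conditions: 2 nM enzyme, 50 nM TAMRA/BHQ-2 substrate, pH 7.5 Tris buffer with 2 mM MgCl2, RT. Compound preincubation 15 min; readout three fluorescence reads 60 s apart, third-minus-first.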", "values": [{"smiles": "O=[N+]([O-])c1ccc(-c2nc(-c3ccc(F)cc3)c(-c3ccncc3)[nH]2)cc1", "outcome": "inactive"}, {"smiles": "CC(C)N(CCC(=O)c1ccc2ccccc2c1)Cc1ccccc1", "outcome": "inactive"}, {"smiles": "C[C@]12CCC(=O)C=C1CC[C@@H]1[C@@H]2[C@@H](O)C[C@@]2(C)[C@H]1CC[C@]2(O)C(=O)COC(=O)CCC(=O)O", "outcome": "inactive"}]}]}
